# PubChem BioAssay (NCATS)
# Results filed as inconclusive are left out. Some of the results follow. Calls of active or inactive are those of the source. Unless noted, how the calls were made is not given here.
# Experiments:
# [1] = qHTS profiling for inhibitors of Plasmodium falciparum (3D7) proliferation (AID 743322);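 further: infected erythrocytes exposed to compound for 72 h before lysis; 100% = DMSO vehicle wells and 0% = 0.29 µM artemisinin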; settings: P. falciparum 3D7 proliferation; at 28.7 µM (top of the series)
# Procedure, shortened: (§1)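 Parasite DNA was quantified by SYBR Green I fluorescence (ex 485, em 535 nm) after overnight lysis in saponin/Triton buffer at room temperature. Cultures at 0.3% parasitemia and 2.5% hematocrit were first exposed to compound for 72 h at 37 C; signals were normalised to artemisinin (0.29 uM) and vehicle wells.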
# [2] = qHTS profiling for inhibitors of Plasmodium falciparum (DD2) proliferation (AID 743323); settings: lower = more inhibition; at 28.7 µM (top of the series)
# Procedure, shortened: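 1536-well qHTS; infected RBCs 0.3% parasitemia/2.5% Hct final; cpd 72 h 37 C 5% CO2; lysis buffer + SYBR Green I, o/n RT dark; FI 485/535; norm. to 0.29 uM artemisinin and DMSO, plate-stack corrected.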
# [3] = qHTS profiling for inhibitors of Plasmodium falciparum (HB3) proliferation (AID 743324; active means well fitted curve in the direction sought with a large enough effect; an effect the other way counts as inactive or inconclusive;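 further: 100% = DMSO vehicle wells and 0% = artemisinin-treated control wells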); settings: Plasmodium falciparum HB3 blood-stage proliferation; at 28.7 µM (top of the series)
# Procedure, shortened: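 SYBR Green fluorescence (485 ex/535 em) of lysed cultures, incubated overnight at room temperature in the dark, quantifies parasite DNA. Infected erythrocytes at 0.3% parasitemia and 2.5% hematocrit were exposed 72 h; values normalized to DMSO and 0.29 uM artemisinin controls.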
# [4] = qHTS profiling of the MIPE4 collection as inhibitors of Plasmodium falciparum (3D7) proliferation (AID 743344);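 further: scaled between DMSO vehicle wells and 0.29 µM artemisinin as full inhibition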; settings: P. falciparum 3D7 in erythrocytes, SYBR Green DNA fluorescence, 72 h; at 28.5 µM (top of the series)
# Procedure, shortened: as §1
# [5] = qHTS profiling of the MIPE4 collection as inhibitors of Plasmodium falciparum (DD2) proliferation (AID 743345); settings: P. falciparum Dd2 in erythrocytes, SYBR Green DNA, 72 h; at 28.5 µM (top of the series)
# Procedure, shortened: as §1
# [6] = qHTS profiling of the MIPE4 collection as inhibitors of Plasmodium falciparum (DD2) proliferation (Rep 2) (AID 743346); settings: P. falciparum Dd2 in erythrocytes, SYBR Green DNA, 72 h; at 28.5 µM (top of the series)
# Procedure, shortened: as §1
# [7] = qHTS profiling of the MIPE4 collection as inhibitors of Plasmodium falciparum (HB3) proliferation (AID 743347);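 further: plate controls were DMSO vehicle wells for no effect and artemisinin wells for full effect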; settings: P. falciparum HB3 in erythrocytes, SYBR Green DNA, 72 h; at 28.5 µM (top of the series)
# Procedure, shortened: as §1
# [8] = target: RecQ-like DNA helicase BLM (Homo sapiens) (UniProt P54132); experiment: qHTS for Inhibitors of WRN Helicase: BLM Helicase Counterscreen for WRN Inhibitors (AID 720503; active means well fitted curve in the direction sought with a large enough effect; an effect the other way counts as inactive or inconclusive; further: nearly all actives have a fitted effect of over 60% in size; further: potency means the concentration at half of the fitted maximal effect)
# Chain of RecQ-like DNA helicase BLM (Homo sapiens) (P54132 whole entry, looked up): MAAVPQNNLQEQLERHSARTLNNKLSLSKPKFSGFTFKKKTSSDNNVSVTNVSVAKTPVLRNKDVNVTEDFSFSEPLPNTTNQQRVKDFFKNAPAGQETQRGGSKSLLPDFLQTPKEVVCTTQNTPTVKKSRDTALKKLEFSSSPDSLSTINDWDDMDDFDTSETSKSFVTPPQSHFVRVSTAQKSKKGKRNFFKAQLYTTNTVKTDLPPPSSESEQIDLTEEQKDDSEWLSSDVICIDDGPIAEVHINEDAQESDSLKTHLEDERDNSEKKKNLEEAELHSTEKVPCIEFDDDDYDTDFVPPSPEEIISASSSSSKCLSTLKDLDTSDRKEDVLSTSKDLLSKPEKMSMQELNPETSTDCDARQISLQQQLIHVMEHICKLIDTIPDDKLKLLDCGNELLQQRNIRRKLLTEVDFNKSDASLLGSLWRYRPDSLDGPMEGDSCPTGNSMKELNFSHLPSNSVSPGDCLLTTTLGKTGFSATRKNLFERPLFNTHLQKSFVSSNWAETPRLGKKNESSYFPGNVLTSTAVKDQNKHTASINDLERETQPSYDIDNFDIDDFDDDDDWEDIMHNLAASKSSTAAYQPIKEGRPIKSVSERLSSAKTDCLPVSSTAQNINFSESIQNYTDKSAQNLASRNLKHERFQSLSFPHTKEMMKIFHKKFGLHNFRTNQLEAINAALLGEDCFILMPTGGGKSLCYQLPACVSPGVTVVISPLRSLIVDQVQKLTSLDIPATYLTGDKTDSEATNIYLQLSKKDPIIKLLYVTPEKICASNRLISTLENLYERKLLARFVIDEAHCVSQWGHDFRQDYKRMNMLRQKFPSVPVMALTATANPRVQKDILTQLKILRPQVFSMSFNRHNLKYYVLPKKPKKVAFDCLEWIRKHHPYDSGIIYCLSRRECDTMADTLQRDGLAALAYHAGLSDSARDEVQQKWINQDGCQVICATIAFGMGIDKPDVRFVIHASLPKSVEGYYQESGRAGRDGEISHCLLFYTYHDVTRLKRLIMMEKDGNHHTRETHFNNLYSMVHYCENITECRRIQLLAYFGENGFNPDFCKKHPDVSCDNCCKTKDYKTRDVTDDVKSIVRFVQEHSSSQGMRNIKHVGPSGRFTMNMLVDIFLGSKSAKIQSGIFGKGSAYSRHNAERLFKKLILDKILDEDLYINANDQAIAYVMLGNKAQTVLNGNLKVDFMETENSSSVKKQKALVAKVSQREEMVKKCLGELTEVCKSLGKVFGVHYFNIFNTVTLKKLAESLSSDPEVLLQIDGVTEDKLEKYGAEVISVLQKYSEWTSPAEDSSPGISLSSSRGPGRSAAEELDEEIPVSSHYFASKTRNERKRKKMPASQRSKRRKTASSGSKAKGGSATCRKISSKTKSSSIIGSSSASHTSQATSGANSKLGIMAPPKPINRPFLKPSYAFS
# Procedure, shortened: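 1 nM BLM, Tris pH 8.0/NaCl/MgCl2/DTT/Tween-20; cpd preinc 15 min RT; start w/ 100 nM DNA + 2 mM ATP final; fluorescence (ex 525/em 598) two reads 15 min apart; normalized to enzyme-free and DMSO controls.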
# [9] = qHTS Assay for Identifying Gametocytocidal Compounds (AID 743244; active means well fitted curve in the direction sought with a large enough effect; an effect the other way counts as inactive or inconclusive;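 further: on the % scale 0 is the no-effect control and ±100 the full control effect; actives lower the fluorescent signal which means gametocytes are killed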); settings: P. falciparum 3D7 stage III-V gametocytes, alamarBlue, 72 h; stronger effect = lower value
# Procedure, shortened: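 A resazurin-based viability read-out was applied to mature P. falciparum gametocytes: 72 h compound treatment, then 24 h dye incubation, with falling fluorescence signalling gametocytocidal effect.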
# [10] = target: Cytochrome P450 2C9 (Homo sapiens) (UniProt P11712); experiment: qHTS Assay for Inhibitors and Substrates of Cytochrome P450 2C9 (AID 883; active means well fitted curve in the direction sought with a large enough effect; an effect the other way counts as inactive or inconclusive; further: nearly all actives have a fitted effect of over 60% in size; further: potency means the concentration at half of the fitted maximal effect)
# Chain of Cytochrome P450 2C9 (Homo sapiens) (P11712 whole entry, looked up): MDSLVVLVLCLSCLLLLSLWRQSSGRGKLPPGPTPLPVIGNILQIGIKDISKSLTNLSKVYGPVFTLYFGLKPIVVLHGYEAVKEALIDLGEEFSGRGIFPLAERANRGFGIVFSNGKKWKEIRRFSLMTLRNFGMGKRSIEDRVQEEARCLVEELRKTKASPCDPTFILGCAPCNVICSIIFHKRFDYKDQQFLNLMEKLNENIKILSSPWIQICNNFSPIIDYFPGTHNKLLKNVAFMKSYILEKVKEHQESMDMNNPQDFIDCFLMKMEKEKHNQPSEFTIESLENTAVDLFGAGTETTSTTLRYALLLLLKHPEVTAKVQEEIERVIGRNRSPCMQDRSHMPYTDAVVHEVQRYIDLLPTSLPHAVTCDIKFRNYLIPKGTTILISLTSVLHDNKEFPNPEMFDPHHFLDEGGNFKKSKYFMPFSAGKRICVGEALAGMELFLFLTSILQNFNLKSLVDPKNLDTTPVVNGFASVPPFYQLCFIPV
# Procedure, shortened: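 Signal: luciferase luminescence reporting luciferin produced by CYP2C9. Conditions: 10nM enzyme, Luciferin-H 100uM at KM, 25mM KPO4, 37C, 60 min NADPH-driven reaction. Reference: 57uM sulphaphenazole as 100% inhibition.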
# [11] = target: Cytochrome P450 3A4 (Homo sapiens) (UniProt P08684); experiment: qHTS Assay for Inhibitors and Substrates of Cytochrome P450 3A4 (AID 884; active means well fitted curve in the direction sought with a large enough effect; an effect the other way counts as inactive or inconclusive; further: potency means the concentration at half of the fitted maximal effect; nearly all actives have a fitted effect of over 50% in size)
# Chain of Cytochrome P450 3A4 (Homo sapiens) (P08684 whole entry, looked up): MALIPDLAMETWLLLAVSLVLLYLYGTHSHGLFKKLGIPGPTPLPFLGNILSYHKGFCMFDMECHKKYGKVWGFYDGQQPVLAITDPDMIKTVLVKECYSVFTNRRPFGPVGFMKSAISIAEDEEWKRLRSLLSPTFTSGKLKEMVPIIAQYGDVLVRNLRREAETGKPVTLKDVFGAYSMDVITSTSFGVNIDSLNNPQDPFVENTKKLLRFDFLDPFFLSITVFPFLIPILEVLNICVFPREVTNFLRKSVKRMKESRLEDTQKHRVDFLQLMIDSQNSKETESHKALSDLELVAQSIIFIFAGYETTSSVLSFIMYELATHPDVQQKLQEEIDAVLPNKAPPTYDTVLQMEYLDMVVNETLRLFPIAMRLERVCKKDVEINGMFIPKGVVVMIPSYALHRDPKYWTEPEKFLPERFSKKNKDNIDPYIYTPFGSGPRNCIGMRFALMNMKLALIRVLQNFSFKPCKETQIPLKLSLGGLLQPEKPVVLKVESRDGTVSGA
# Procedure, shortened: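 Luminescent readout of luciferin produced by CYP3A4 (20 nM) dealkylation of Luciferin-PPXE, 25 uM (its KM). NADPH-driven reaction ran 60 min at RT after 10 min compound preincubation; data scaled to 57 uM ketoconazole as 100% inhibition.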
# [12] = target: Cytochrome P450 3A4 (Homo sapiens) (UniProt P08684); experiment: qHTS Assay for Activators of Cytochrome P450 3A4 (AID 885; active means well fitted curve in the direction sought with a large enough effect; an effect the other way counts as inactive or inconclusive; further: nearly all actives have a fitted effect of over 65% in size)
# Procedure, shortened: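 Activators are scored by enhanced luminescence from CYP3A4 conversion of luciferin-PPXE (25uM, equal to KM) to luciferin, after 60 min at RT with an NADPH-regenerating system.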
smiles,measurement,setting,value
Cc1nc2c(C#N)cccc2n1-c1ccc(C(=O)NC2CC2)s1,remaining parasite growth % (stronger effect = lower value),[1],0.492%
same,"activity, percent of control",[2],1.69%
same,"remaining proliferation (% of control), lower = more inhibition",[3],1.16%
same,"parasite growth, % of DMSO control",[4],6.59%
same,"parasite growth remaining, % of DMSO control (lower = more inhibition)",[5],9.03%
same,"parasite growth, % of control (lower = inhibition)",[6],10.3%
same,"growth, % of control",[7],4.26%
CC(C)(C)OC(=O)N[C@@H](Cc1ccc(O[S+](=O)([O-])c2cccc3cccnc23)cc1)C(=O)N1CCN(c2ccccc2)CC1,remaining parasite growth % (stronger effect = lower value),[1],-0.907%
same,"activity, percent of control",[2],-0.148%
same,"remaining proliferation (% of control), lower = more inhibition",[3],-0.0202%
CN(C)c1nc(Nc2ccc(Cl)c(Cl)c2)nc(N(C)C)n1,Potency,[8],inactive
CCCCCCCCCCCCCCCC(=O)O[C@@H]1[C@@H](O)[C@@H](O)[C@@H]([C@H](NC(=O)[C@@H]2C[C@@H](CCC)CN2C)[C@H](C)Cl)O[C@@H]1SC,max response,[9],-16.5% (inactive)
COc1cccc2c1C(=O)c1c(O)c3c(c(O)c1C2=O)CC(O)(C(C)=NNC(=O)c1ccc(Cl)c(Cl)c1)CC3OC1CC(N)C(O)C(C)O1 (stereo not drawn),Potency,[8],4.29 µM (active)
O=C([C@H](Cc1ccc(OS(=O)(=O)c2cccc3cnccc23)cc1)NS(=O)(=O)c1cccc2cnccc12)N1CCN(c2ccccc2)CC1,remaining parasite growth % (stronger effect = lower value),[1],-0.827%
same,"activity, percent of control",[2],1.24%
same,"remaining proliferation (% of control), lower = more inhibition",[3],0.712%
O=C(OCc1ccccc1)N1CCN(C(=O)[C@H](Cc2ccc(O[S+](=O)([O-])c3cccc4cnccc34)cc2)N[S+](=O)([O-])c2cccc3cnccc23)CC1,remaining parasite growth % (stronger effect = lower value),[1],-0.959%
same,"activity, percent of control",[2],0.261%
same,"remaining proliferation (% of control), lower = more inhibition",[3],-0.068%
CCN(CC)CCOc1ccc2c(=O)c3ccc(Cl)cc3n(CCN(CC)CC)c2c1,remaining parasite growth % (stronger effect = lower value),[1],-1.28%
same,"activity, percent of control",[2],0.385%
same,"remaining proliferation (% of control), lower = more inhibition",[3],-0.0504%
same,"parasite growth, % of DMSO control",[4],4.98%
same,"parasite growth remaining, % of DMSO control (lower = more inhibition)",[5],6.06%
same,"parasite growth, % of control (lower = inhibition)",[6],27.8%
same,"growth, % of control",[7],5.14%
COc1cccc([C@@H]2Oc3ccc(OC)cc3/C(=N/O[C@@H](C)CN3CCCCc4nc(C)c(C)cc43)[C@@H]2O)c1,Potency,[10],1.58 µM (active)
same,Potency,[11],3.98 µM (active)
same,"activity change, positive = activation",[12],-96.4% [at 11.4 µM] (inactive)
CO/N=C\c1ccc(C(=O)N2[C@H](c3ccc(C)cc3)[C@@H](C)CC[C@H]2C(=O)OC)cc1,Potency,[10],2.51 µM (active)
same,Potency,[11],3.16 µM (active)
same,"activity change, positive = activation",[12],-64.1% [at 11.4 µM] (inactive)
CC(C)CO/N=C1/[C@H]2O[C@@H]2[C@@H](O)[C@H]2[C@H]1CCn1c(=O)n(-c3ccccc3)c(=O)n12,Potency,[10],inactive
CN(C)CCC=C1c2ccccc2COc2ccccc21,"parasite growth, % of DMSO control",[4],86.6%
same,"parasite growth remaining, % of DMSO control (lower = more inhibition)",[5],53.4%
same,"parasite growth, % of control (lower = inhibition)",[6],55.1%
same,"growth, % of control",[7],96.7%
CC(=O)OC[C@@H]1O[C@@H](O/N=C2/C[C@@H](O)[C@@H](O)[C@@H]3[C@@H]4C(=O)N(C(C)(C)C)C(=O)[C@H]4CC[C@@H]23)[C@H](OC(C)=O)[C@H](OC(C)=O)[C@@H]1OC(C)=O,Potency,[10],inactive
